# Sampled rows, rich in hits. Any-hit rate of the full collection: about 6.8%.
# Pf Dd2 inh = P. falciparum Dd2 growth inhibition; SYBR Green, 72 h; stronger effect = lower value; activity change, % at 10 µM; actives 2.3% (n = 94,000); in the data active = activity change below about -80%; inconclusive = no clear call, values can overlap the other calls
# T cruzi growth = inhibitors of T. cruzi proliferation | AID 624255 | actives 5.9% (n = 77,000) | T. cruzi beta-gal in NIH3T3, GalScreen luminescence, 90 h | inhibition, % at 8.34 µM;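 active = mean inhibition above about 93%, with at least 55% of replicates each passing it, limit read from the data, passing the limit was not always enough; inconclusive = only one of those two conditions holds; inactive = neither condition holds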
# C diff growth = C. difficile growth inhibition; Clostridium difficile clinical isolate growth, OD600, 24 h; stronger effect = lower value; growth activity, negative = inhibition, % at 16 µg/mL (by protocol); actives 0.25% (n = 86,000);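 active = mean growth activity at or below -80% and every replicate also at or below -80%; inconclusive = mean at or below -80% but some replicate above -80%; inactive = mean growth activity above -80%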;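 note: 0% = DMSO wells and -100% = levofloxacin 16 µg/mL wells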
# * marks the source's active call; other numbers are inactive results; ? = inconclusive; . = no result given; ! = a repeat was not active.
SMILES,Pf Dd2 inh,T cruzi growth,C diff growth
O=C(C[C@@H]1C=C[C@H](NC(=O)c2ccccc2)[C@@H](CO)O1)NCc1ccc(Oc2ccccc2)cc1,1,31,.
COc1ccc(NC(=O)N(C)C[C@@H]2Oc3ccc(NS(=O)(=O)c4c(C)noc4C)cc3CC(=O)N([C@@H](C)CO)C[C@@H]2C)cc1,-12,19,2
O=C(Nc1ccccc1F)N1C[C@@H]2N[C@H](C1)C2c1ccc(/C=C/c2ccccc2)cc1 (stereo not given in full),-60,.,-97*!
C[C@@H]1CN([C@H](C)CO)C(=O)c2cc(NC(=O)C3CCCCC3)ccc2O[C@@H]1CN(C)Cc1ccc(Oc2ccccc2)cc1,5,39,20
C/C=C/c1ccc2c(c1)O[C@@H](CN(C)C(=O)Nc1ccccc1)[C@H](C)CN([C@H](C)CO)S2(=O)=O,-2,9,-10
C[C@H]1CN([C@@H](C)CO)C(=O)c2cc(/C=C/c3ccccc3)cnc2O[C@@H]1CN(C)S(=O)(=O)c1cn(C)cn1,-25,53,-7
C[C@H]1CN([C@@H](C)CO)C(=O)Cc2cc(NC(=O)CCC(F)(F)F)ccc2O[C@@H]1CN(C)S(=O)(=O)c1cn(C)cn1,11,8,-4
OC[C@@H]1[C@@H](c2ccc(C#CC3(O)CCCC3)cc2)[C@@H]2CN(Cc3cccnc3)CCCCN12,-9,85,-5
COc1ccc(NC(=O)N(C)C[C@@H]2OCCCC[C@@H](C)Oc3ccc(NC(=O)Nc4ccc(C(F)(F)F)cc4)cc3C(=O)N([C@@H](C)CO)C[C@H]2C)cc1,25,-10,3
C[C@@H]1CN([C@H](C)CO)C(=O)c2cccc(NC(=O)CCCCCC(=O)Nc3ccccc3N)c2O[C@@H]1CN(C)Cc1ccc(Cl)c(Cl)c1,-91*,.,-8
C[C@@H]1CN([C@@H](C)CO)C(=O)c2cccc(NC(=O)C3CC3)c2O[C@@H]1CN(C)C(=O)Nc1ccc2c(c1)OCO2,-83*,19,-2
COCc1cn([C@@H]2C[C@@H]3O[C@H](CO)CC[C@@H]3O[C@@H]2CCc2ccc(-c3ccc(OC)cc3)cc2)nn1,-94*,.,-29
O=C(Nc1ccc2c(c1)[C@H]1C[C@@H](CC(=O)N3CCOCC3)O[C@@H](CO)[C@H]1O2)c1cccnc1,4,-30,0
C[C@@H]1CCCCO[C@@H](CN(C)C(=O)C2CCCCC2)[C@H](C)CN([C@@H](C)CO)C(=O)c2cc(NS(=O)(=O)c3cccs3)ccc2O1,-9,17,-5
COc1ccc(NC(=O)Nc2ccc3c(c2)[C@@H]2C[C@H](CC(=O)NCc4ccc(-c5ccccc5)cc4)O[C@@H](CO)[C@@H]2O3)cc1,-30,82,8
COc1cccc(NC(=O)N(C)C[C@H]2Oc3cc(C#Cc4ccccc4)ccc3S(=O)(=O)N([C@@H](C)CO)C[C@@H]2C)c1,-82*,121*,51
COc1ccc(NC(=O)N(C)C[C@@H]2Oc3c(NC(=O)c4ccncc4)cccc3C(=O)N([C@@H](C)CO)C[C@H]2C)cc1,6,64,8
Cc1ccccc1-c1ccccc1[C@H]1[C@@H](C#N)N(C(=O)c2ccccc2)[C@@H]1CO,-93*,.,4
CO[C@H]1CN(C)C(=O)c2cc(NC(=O)Nc3ccc(Cl)c(Cl)c3)ccc2OC[C@H](C)NC[C@@H]1C,-16,-56,-97*
COCC#Cc1cnc2c(c1)C(=O)N([C@@H](C)CO)C[C@@H](C)[C@H](CN(C)C(=O)c1cccc(F)c1)O2,-1,27,-6
CCCN(C)C[C@@H]1OCCCC[C@H](C)Oc2ccc(NC(=O)Nc3ccc4c(c3)OCO4)cc2C(=O)N([C@H](C)CO)C[C@@H]1C,-88*,50,12
O=C(CCN1CCCCC1)N[C@H]1CC[C@@H](CCn2cc(-c3ccccc3)nn2)O[C@H]1CO,12,-5,2
Cc1cccc(NC(=O)Nc2ccc3c(c2)C(=O)N(C)[C@@H]2CC[C@H](CC(=O)O)O[C@H]2CO3)c1,-10,11,10
C[C@H](O)C#Cc1ccc2c(c1)O[C@@H](CN(C)Cc1ccccn1)[C@H](C)CN([C@@H](C)CO)S2(=O)=O,-19,5,8
C/C=C/c1ccc2c(c1)O[C@H](CN(C)C(=O)c1ccc3c(c1)OCO3)[C@H](C)CN([C@H](C)CO)S2(=O)=O,-11,52,-5
SMILES,Pf Dd2 inh,T cruzi growth,C diff growth
CC(C)(O)C#Cc1ccc([C@H]2[C@H](CO)N3CCCCN(C(=O)c4ccncc4)C[C@@H]23)cc1,40,31,-2
COc1ccc(CN(C)C[C@H]2OCCCC[C@H](C)Oc3ccc(NC(=O)Nc4ccc(C(F)(F)F)cc4)cc3C(=O)N([C@@H](C)CO)C[C@H]2C)cc1,-75,59,8
COc1ccccc1CN1C[C@H](C)[C@@H](OC)CN(C)C(=O)c2cc(NC(C)=O)ccc2OC[C@@H]1C,5,22,.
CCCNC(=O)N1[C@H](C#N)[C@H](c2ccc(-c3cccc(OC)c3)cc2)[C@H]1CO,-85*,77,12
O=C(c1cccc(F)c1)N1CCCCN2[C@H](CO)[C@@H](c3ccc(-c4cncnc4)cc3)[C@@H]2C1,-32,40,3
C[C@@H]1CCCCO[C@@H](CN(C)Cc2ccc(C(F)(F)F)cc2)[C@@H](C)CN([C@H](C)CO)C(=O)c2cc(NC(=O)CCCN(C)C)ccc2O1,-38,-15,-2
COc1ccc2c3c([nH]c2c1)[C@H](CO)N(C(=O)Nc1ccc(F)cc1)CC31CN(Cc2ccc(F)cc2)C1,-82*,.,1
CN1c2ccc(-c3ccccc3)cc2[C@@H]2[C@@H](CCN2C(=O)CC2CC2)[C@H]1CO,-35,68,-4
CCC(=O)N1CCC2(CC1)CN(Cc1cccc(Cl)c1)[C@H](CO)c1c2c2ccc(OC)cc2n1C,-89*,.,6
C[C@@H]1CN([C@H](C)CO)C(=O)c2cc(NC(=O)CCN3CCOCC3)ccc2O[C@@H]1CN(C)S(=O)(=O)c1cccs1,37,-146,1
COCC#Cc1ccc([C@@H]2[C@H]3CN(Cc4ccccc4F)CCCCN3[C@H]2CO)cc1,-67,47,2
C[C@H]1CN([C@@H](C)CO)C(=O)c2c(c3ccccc3n2C)-c2ccccc2CO[C@H]1CN(C)Cc1cccc(C(F)(F)F)c1,-75,.,12
C[C@@H]1CN([C@H](C)CO)C(=O)c2cccc(NC(=O)Nc3cccc4ccccc34)c2O[C@@H]1CN(C)S(=O)(=O)c1ccccc1,-81*,24,-7
C[C@@H]1CN([C@H](C)CO)C(=O)c2cc(NC(=O)Nc3ccc(C(F)(F)F)cc3)ccc2O[C@@H](C)CCCCO[C@@H]1CN(C)C(=O)c1ccccc1,-68,72,4
CN1C(=O)c2cc(NC(=O)c3ccccc3Cl)ccc2OC[C@H]2O[C@@H](CC(=O)O)CC[C@H]21,1,17,1
COc1ccc(NC(=O)N(C)C[C@H]2Oc3ncc(-c4cccnc4)cc3C(=O)N([C@@H](C)CO)C[C@@H]2C)cc1,-1,-148,0
C[C@@H]1CCCCO[C@H](CN(C)S(=O)(=O)c2ccc(F)cc2)[C@@H](C)CN([C@H](C)CO)C(=O)c2cc(NC(=O)c3ccccc3)ccc2O1,-32,.,-3
C[C@@H]1CN([C@H](C)CO)C(=O)c2cc(NC(=O)c3ccccc3)ccc2O[C@@H](C)CCCCO[C@@H]1CN(C)S(=O)(=O)c1ccc(Cl)cc1,-82*,94,11
CC(C)CC#Cc1ccc2c(c1)O[C@@H](CN(C)Cc1cncnc1)[C@H](C)CN([C@@H](C)CO)S2(=O)=O,-36,82,2
C[C@@H]1CN([C@@H](C)CO)C(=O)CCCn2cc(nn2)CO[C@@H]1CN(C)Cc1ccc(C(=O)Nc2ccccc2N)cc1,-6,72,2
C[C@H]1CN([C@@H](C)CO)C(=O)c2cc(NS(=O)(=O)c3ccc(Cl)cc3)ccc2O[C@@H]1CN(C)S(=O)(=O)c1ccccc1,-27,16,-9
